Data as given in PubChem BioAssay AID1159580 (chemical genetic matrix, 2015).
“And” between values parts separate entries of the source, which are not always exact repeats. Equal entries are not always repeated. Screen size: about 5,500 compounds; about 2,000 (36%) were called active. Roughly 18% stayed inconclusive and do not appear here. No stated cut-off is given here; in the data, active means normalized growth mostly below about 0.91 (no sharp cut-off); inconclusive means no clear call, values can overlap the other calls; inactive means mostly above about 0.92. Some of the results follow.

Assay: chemical genetic growth profiling, strain panel (AID 1159580);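 further: tested at 20 µM; growth read once vehicle control cultures reached saturation at 30 °C; 1 = growth at the plate median or of vehicle wells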
Settings: S. cerevisiae deletion strains, growth OD

Measured: normalized growth

OCCN(CCO)c1nc(N2CCCCC2)c2nc(N(CCO)CCO)nc(N3CCCCC3)c2n1
inactive: locus YJR066W, strain TOR1, stronger effect = lower value 0.982 | locus YJR075W, strain HOC1, stronger effect = lower value 0.997 | locus YKL009W, strain mrt4, stronger effect = lower value 0.998 | locus YKL068W, stronger effect = lower value 1 | locus YKL085W, strain MDH1 (second series), stronger effect = lower value 1.01 | locus YKL085W, strain MDH1, stronger effect = lower value 1.01 | locus YKL160W, strain elf1, stronger effect = lower value 1.04 | locus YKL190W, strain CNB1, stronger effect = lower value 1.01 | locus YKR001C, strain vps1, stronger effect = lower value 1.02 | locus YKR026C, strain gcn3, stronger effect = lower value 0.991 | locus YLL001W, strain dnm1, stronger effect = lower value 1 | locus YLL026W, stronger effect = lower value 0.99 | locus YLL041C, strain sdh2, stronger effect = lower value 0.969 | locus YLR027C, strain aat2, stronger effect = lower value 0.986 | locus YLR039C, strain RIC1, stronger effect = lower value 1.06 | locus YLR058C, strain SHM2, stronger effect = lower value 1.01 | locus YLR102C, strain apc9, stronger effect = lower value 0.987 | locus YLR113W, strain HOG1, stronger effect = lower value 0.999 | locus YLR221C, strain rsa3, stronger effect = lower value 1.02 | locus YLR258W, strain gsy2, stronger effect = lower value 0.997 | locus YLR262C, strain YPT6 (second series), stronger effect = lower value 1.02 | locus YLR262C, strain YPT6, stronger effect = lower value 0.994 | locus YLR268W, strain sec22, stronger effect = lower value 1.01 | locus YLR320W, strain mms22, stronger effect = lower value 1.04 | locus YLR330W, strain CHS5, stronger effect = lower value 1.01 | locus YLR342W, strain FKS1 (second series), stronger effect = lower value 1.02 | locus YLR342W, strain FKS1, stronger effect = lower value 0.99 | locus YLR357W, strain rsc2, stronger effect = lower value 0.985 | locus YLR370C, strain arc18, stronger effect = lower value 0.999 | locus YLR371W, strain rom2, stronger effect = lower value 0.996 | locus YLR384C, strain iki3, stronger effect = lower value 0.994 | locus YLR418C, strain cdc73, stronger effect = lower value 0.976 | locus YML016C, strain PPZ1, stronger effect = lower value 1.01 | locus YML032C, strain rad52, stronger effect = lower value 0.988 | locus YML120C, strain ndi1, stronger effect = lower value 1.02 | locus YML124C, strain tub3, stronger effect = lower value 0.995 | locus YMR058W, strain fet3, stronger effect = lower value 0.968 | locus YMR078C, strain ctf18, stronger effect = lower value 0.994 | locus YMR125W, strain sto1, stronger effect = lower value 0.992 | locus YMR129W, stronger effect = lower value 0.983 | locus YMR205C, strain PFK2, stronger effect = lower value 1.01 | locus YMR223W, strain ubp8, stronger effect = lower value 0.997 | locus YMR231W, strain pep5, stronger effect = lower value 0.989 | locus YMR307W, strain GAS1, stronger effect = lower value 1.02 and 0.989 | locus YNL067W, strain RPL9B, stronger effect = lower value 1 | locus YNL071W, strain lat1, stronger effect = lower value 0.98 | locus YNL128W, strain TEP1, stronger effect = lower value 0.995 | locus YNL153C, strain GIM3, stronger effect = lower value 0.968 | locus YNL175C, strain NOP13, stronger effect = lower value 0.993 | locus YNL183C, strain NPR1, stronger effect = lower value 0.956 | locus YNL197C, strain WHI3, stronger effect = lower value 0.988 | locus YNL209W, strain ssb2, stronger effect = lower value 0.993 | locus YNL224C, strain SQS1, stronger effect = lower value 0.999 | locus YNL233W, strain BNI4, stronger effect = lower value 0.982 | locus YNL248C, strain rpa49, stronger effect = lower value 0.973 | locus YNL250W, strain rad50, stronger effect = lower value 1.01 | locus YNL271C, strain bni1, stronger effect = lower value 0.998 | locus YNL298W, strain CLA4, stronger effect = lower value 0.991 | locus YNL307C, strain MCK1, stronger effect = lower value 0.997 | locus YNL322C, strain KRE1 (second series), stronger effect = lower value 0.988 | locus YNL322C, strain KRE1, stronger effect = lower value 1.02 | locus YNR049C, strain mso1, stronger effect = lower value 0.984 | locus YNR052C, strain pop2, stronger effect = lower value 1 | locus YOL012C, strain htz1 2.13 | locus YOL147C, strain pex11, stronger effect = lower value 1 | locus YOR001W, strain rrp6, stronger effect = lower value 0.928 | locus YOR061W, strain CKA2, stronger effect = lower value 1.02 | locus YOR069W, strain VPS5, stronger effect = lower value 1.01 | locus YOR070C, strain gyp1, stronger effect = lower value 0.996 | locus YOR080W, strain dia2, stronger effect = lower value 0.986 | locus YOR083W, strain WHI5 (second series), stronger effect = lower value 0.981 | locus YOR106W, strain vam3, stronger effect = lower value 1.01 | locus YOR136W, strain idh2, stronger effect = lower value 1 | locus YOR144C, strain elg1, stronger effect = lower value 0.999 | locus YOR184W, strain ser1, stronger effect = lower value 0.997 | locus YOR231W, strain MKK1, stronger effect = lower value 1.02 | locus YOR265W, strain rbl2, stronger effect = lower value 0.997 | locus YOR270C, strain vph1, stronger effect = lower value 0.948 | locus YOR290C, strain snf2, stronger effect = lower value 0.931 | locus YOR316C, strain cot1, stronger effect = lower value 0.999 | locus YPL051W, strain arl3, stronger effect = lower value 1.05 | locus YPL055C, strain LGE1, stronger effect = lower value 0.996 and 1.03 | locus YPL078C, strain atp4, stronger effect = lower value 1 | locus YPL106C, strain sse1, stronger effect = lower value 1.01 | locus YPL240C, strain hsp82, stronger effect = lower value 0.99 | locus YPL241C, strain CIN2, stronger effect = lower value 1 | locus YPL256C, strain CLN2, stronger effect = lower value 1 | locus YPR119W, strain clb2, stronger effect = lower value 0.994 | locus YPR141C, strain kar3, stronger effect = lower value 0.995 | locus YPR163C, strain tif3, stronger effect = lower value 1 | locus YPR167C, strain met16, stronger effect = lower value 0.996 | strain wtn01, stronger effect = lower value 0.994
active: locus YKR091W, strain srl3, stronger effect = lower value 0.551 | locus YOR083W, strain WHI5, stronger effect = lower value 0.233
